Compound activity (PubChem BioAssay)
SKKanGAS inh: blocks kanamycin growth of S. pyogenes SKKanGAS strain. 1.3% of 300,000 active. inhibition, % at 7.5 µM. BacTiter-Glo, 6 h;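 active = mean replicate score, as percent of positive control median, at least 50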;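 note: strain carries kanamycin resistance gene driven by streptokinase promoter and grows in 40 µg/ml kanamycin; loss of luminescence reflects streptokinase promoter inhibition or plain growth inhibition; 0% = median of DMSO wells and 100% = positive control at its reference dose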
tim23-1 inh: growth inhibitors of tim23-1 mutant yeast; S. cerevisiae tim23-1 growth, BacTiter-Glo luminescence, 24 h; inhibition, % at 20 µM; 1.3% of 330,000 active;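 active = growth inhibition of the mutant yeast at or above 50%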;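 note: temperature-sensitive mutant grown at 25 °C; plate controls were DMSO-treated mutant yeast for no effect and medium wells lacking yeast for full effect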
tim10-1 inh: inhibits growth of tim10-1 mutant yeast. inhibition, % at 20 µM. 2.2% of 330,000 active. S. cerevisiae tim10-1 ts strain growth, BacTiter-Glo, 24 h. AID 463190;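 active = inhibition of at least 40%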;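 note: mutant grown at 25 °C; 0% = DMSO wells with yeast and 100% = wells holding no yeast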
NLRP3 yeast inh: inhibitors of NALP3 inflammasome in yeast; Yeast reconstituted NLRP3/ASC/caspase-1, beta-gal luminescence, 24 h; inhibition, % at 10 µM; 0.39% of 330,000 active; AID 2825;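 active = inhibition of 50% or more; inactive = inhibition below 50%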;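 note: plate controls were induced DMSO wells for no effect and uninduced yeast grown without galactose for full effect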
PfHsp90 set2: reduces growth (ATP signal) of yeast expressing P. falciparum Hsp90; S. cerevisiae expressing PfHsp90, BacTiter-Glo ATP, 48 h; yeast lacking PDR1 and PDR3 efflux regulators; inhibition, % at 9.4 µM; 0.32% of 310,000 active; AID 504621;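 active = every replicate shows inhibition above about 80%, whatever the replicate mean, limit read from the data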;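 note: 0% = DMSO neutral controls and 100% = 20 µM radicicol positive controls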
TIM10 inh: inhibits growth of TIM10 yeast strain. S. cerevisiae TIM10 strain growth, BacTiter-Glo luminescence, 24 h. inhibition, % at 10 µM. 1.4% of 330,000 active. AID 463195;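 active = inhibition of 40% or more at the single tested concentration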;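 note: wild-type TIM10 isogenic control strain grown at permissive 25 °C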
tim10-1 conf: confirmation of tim10-1 mutant yeast growth inhibitors; AID 463213; inhibition, % at 20 µM; 56% of 7,400 active; S. cerevisiae tim10-1 ts strain growth, BacTiter-Glo, 24 h; shares compounds with tim10-1 inh;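 active = inhibition of yeast growth at or above a set limit in either of two repeat tests at 20 µM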;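 note: tim10-1 mutant grown at permissive 25 °C to find synthetic lethal compounds; 0% = DMSO yeast wells and 100% = medium wells without yeast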
* hit, by the source's call; . = no result shown. Shown are actives, neighbours in structure and some others; about 4.6% of the full set was active somewhere.

SMILES | SKKanGAS inh | tim23-1 inh | tim10-1 inh | NLRP3 yeast inh | PfHsp90 set2 | TIM10 inh | tim10-1 conf
O=C(NC(=S)NCCc1ccc(Cl)cc1)c1ccco1 | 8 | 30 | 48* | 30 | 7 | 35 | 24
Cc1ccc(OCc2n[nH]c(=S)n2-c2ccc(Cl)cc2)cc1 | -6 | 42 | 16 | 14 | 4 | 22 | .
O=C(OCCOc1cccc(Cl)c1)C1CCN(S(=O)(=O)c2ccccc2)CC1 | -1 | 38 | 44* | 10 | -17 | 9 | 25
CC(O)CC(=O)NOCc1ccccc1 (configuration not stated) | . | 30 | 5 | . | -13 | 14 | .
S=C(NCCSCc1ccccc1Cl)Nc1ccccc1 | 20 | 34 | 29 | 18 | -5 | 38 | .
O=[N+]([O-])c1ccc(/C=N/NC2=NS(=O)(=O)c3ccccc32)cc1 | -6 | -4 | 16 | 9 | 15 | -1 | .
COc1ccccc1CNC(=O)/C=C/c1ccc(S(=O)(=O)N2CCOCC2)cc1 | -4 | -5 | -6 | 9 | 20 | -20 | .
Cc1cc(C(=O)COC(=O)c2nccnc2N)c(C)n1C | -3 | -6 | 4 | 6 | -11 | 3 | .
COc1ccc(-c2cc(C(=O)Nc3c(C)n(C)n(-c4ccccc4)c3=O)no2)cc1 | 1 | 6 | 3 | -3 | 3 | -2 | .
Cc1ccc(S(=O)(=O)N2CCN(c3cc4c(cc3[N+](=O)[O-])n(C)c(=O)n4C)CC2)cc1 | 0 | 37 | 43* | 17 | -10 | 26 | 21
O=C(/C=C/c1ccccc1)Nc1cccc(C(=O)NC2CC2)c1 | . | . | . | . | 19 | . | .
CC(C)CC(=O)NC(=S)Nc1ccccc1C(F)(F)F | 8 | 47 | 41* | 19 | -10 | 25 | 28
Cc1ccc(OC(C)C(=O)N=Nc2c(O)[nH]c3ccc([N+](=O)[O-])cc23)cc1 (configuration not stated) | 6 | -1 | 44* | -2 | 18 | 19 | 15
OC(COc1ccccc1)Cn1c2ccccc2c2ccccc21 (configuration not stated) | 8 | 26 | 42* | 22 | 24 | 31 | 51*
CC(=O)c1ccccc1NC(=O)COC(=O)CSCC(=O)Nc1cc(C)on1 | -4 | 17 | 12 | 4 | 24 | 5 | .
O=C(Nc1ccccc1N1CCCC1)C1CC(=O)N(Cc2ccccc2)C1 (configuration not stated) | 6 | 0 | 14 | 13 | -7 | -3 | .
COc1ccc(N/N=C(/C(C)=O)N2CCCc3ccccc32)cc1 | 7 | 8 | 8 | 34 | -10 | -22 | .
Cn1cc(S(=O)(=O)N2CCOCC2)cc1C(=O)O | . | 4 | -1 | 1 | -5 | 2 | .
CN1CCN(c2ccc(NC(=S)NC(=O)c3cccc4c(Br)cccc34)cc2)CC1 | -3 | -3 | 47* | 42 | 33 | -1 | -84
COc1ccc(C)cc1NC(=O)Nc1ccc(C(=O)N2CCCC2)cc1 | 27 | -8 | 3 | 20 | 16 | 2 | .
CN(C)c1ccc(S(=O)(=O)N2CCCCC2)cc1NC(=O)C1=NN(c2ccccc2)C(=O)CC1 | 11 | -9 | -2 | 20 | -5 | -10 | .
NS(=O)(=O)c1cccc(NC(=O)CSc2nc3ccccc3c(=O)n2CCCN2CCOCC2)c1 | 18 | 0 | 2 | 4 | 8 | 14 | .
Clc1cccc(/C=N/Nc2ncnc3ccccc23)c1 | 5 | 35 | 40* | 21 | 56 | 39 | 18
Brc1ccc(C2Nc3cccc4cccc(c34)N2)cc1 | . | . | . | . | -18 | . | .
CCOC(=O)C1CCN(C(=O)c2oc3ccc4c(c3c2C)C(O)CC2(CCCCC2)O4)CC1 (configuration not stated) | 0 | 46 | 54* | 6 | 10 | 28 | 33*
SMILES | SKKanGAS inh | tim23-1 inh | tim10-1 inh | NLRP3 yeast inh | PfHsp90 set2 | TIM10 inh | tim10-1 conf
NS(=O)(=O)c1ccc(CNC(=O)c2scc3c2CCCC3)cc1 | 2 | -1 | -2 | 8 | . | -26 | .
O=C(COc1ccc(Cl)cc1Cl)NNC(=O)c1cccnc1 | -4 | 10 | 8 | 11 | -4 | -11 | .
CSc1ccccc1OCc1cc(C(=O)N2CCSCC2)no1 | 5 | 17 | 14 | 21 | 3 | 8 | .
Cc1ccc(CNC(=O)CCc2nnc3ccc(N4CCC5(CC4)OCCO5)nn23)cc1 | 3 | -17 | -19 | 1 | 10 | -4 | .
OCC(CBr)(CBr)CBr | . | -10 | -14 | -13 | 54 | 6 | .
Cc1ccc(-c2cc(-c3ccc(C)cc3O)[nH]n2)cc1 | 35 | 41 | 9 | 22 | -12 | 33 | .
Cc1nn(C(=O)c2ccco2)c(C)c1Sc1ccc(Cl)cc1 | -4 | 1 | 17 | -5 | 13 | -14 | .
CC1CCCC(C)N1/N=C/C=C/c1ccccc1[N+](=O)[O-] (configuration not stated) | -12 | 19 | 41* | -4 | -4 | 9 | 13
CCC1=C/C(=C/c2sc3ccccc3[n+]2CC)CC(C)(C)C1 | 2 | 38 | 42* | 23 | -12 | 30 | 35*
CCOC(=O)c1c(C)oc2ccc(NS(=O)(=O)c3cccs3)cc12 | 2 | 37 | 42* | -1 | -32 | 29 | 21
COc1ccccc1-c1nc2cc(Cl)ccc2c(=O)n1O | 4 | 3 | -15 | 9 | 22 | 10 | .
C=CCSC1=N/C(=C\c2cc(OCC)c(OC(C)=O)c([N+](=O)[O-])c2)C(=O)S1 | -4 | 27 | 42* | -57 | -9 | 12 | 25
COc1ccc(-c2oc3cccnc3c2/C=C/c2ccc(OC)c(OC)c2)cc1 | 19 | 37 | 41* | 22 | -9 | 18 | 14
COc1ccccc1NS(=O)(=O)c1ccc(O)c(NC(=S)NCC2CCCO2)c1 (configuration not stated) | 1 | 15 | -6 | 13 | 11 | 2 | .
S=C(NCCc1ccccc1)Nc1ccc(Nc2ccccc2)cc1 | -5 | 47 | 52* | 29 | -33 | 26 | 34*
CCc1nc(N2CCCCC2C)c2oc3ccccc3c2n1 (configuration not stated) | 27 | 46 | 48* | -19 | 17 | 25 | 20
O=C(NC(=S)NC1C2CC3CC(C2)CC1C3)C12CC3CC(CC(C3)C1)C2 (configuration not stated) | 3 | 35 | 46* | 0 | -20 | 39 | 15
C/C(=N\NC(=O)c1cc2ccccc2cc1O)c1ccccn1 | 102* | 29 | 60* | 20 | 92* | -22 | -30
CCCC(=O)Nc1nc(C)c(-c2csc(Nc3ccccc3C)n2)s1 | 16 | 9 | 11 | 16 | -22 | 5 | .
COc1ccc(-c2c(C)nn(-c3ccccc3)c2N)cc1 | 6 | 16 | 18 | 21 | . | 8 | .
